A selection: hits, their analogues and other compounds. The true share with any hit is near 1.5%.
CRFR2-BP ag: agonists of CRF-BP/CRF-R2 complex, primary screen, cell-based, HEK293, calcium dye fluorescence, uHTS. CRF-binding protein / CRF receptor 2 complex (human). calcium dye fluorescence (FLIPR); percent of saturating CRF peptide response. activation, % at 13.2 µM. 350,000 compounds, 0.46% hits;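 active = activation of at least 50%, plus an integration ratio under a set limit after plate pattern correction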;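 note: plate controls were neutral control wells without compound for no effect and CRF at EC100 for full effect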
NTR1 agonist: agonists of human NTR1, primary screen, imaging, U2OS cells, beta-arrestin-GFP, high content. Neurotensin receptor type 1 (Homo sapiens), P30989. NTR1-U2OS beta-arrestin-GFP spot imaging, agonist mode. activation, % at 20 µM. 330,000 compounds, 0.17% hits. AID 493036, 2011;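 active = activation at or above 40% of the spot to cytoplasm intensity ratio, with at least 20 cells analyzed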;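 note: 0% = DMSO without peptide and 100% = 100 nM NTR1 peptide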
Target sequence (P30989 whole entry, looked up): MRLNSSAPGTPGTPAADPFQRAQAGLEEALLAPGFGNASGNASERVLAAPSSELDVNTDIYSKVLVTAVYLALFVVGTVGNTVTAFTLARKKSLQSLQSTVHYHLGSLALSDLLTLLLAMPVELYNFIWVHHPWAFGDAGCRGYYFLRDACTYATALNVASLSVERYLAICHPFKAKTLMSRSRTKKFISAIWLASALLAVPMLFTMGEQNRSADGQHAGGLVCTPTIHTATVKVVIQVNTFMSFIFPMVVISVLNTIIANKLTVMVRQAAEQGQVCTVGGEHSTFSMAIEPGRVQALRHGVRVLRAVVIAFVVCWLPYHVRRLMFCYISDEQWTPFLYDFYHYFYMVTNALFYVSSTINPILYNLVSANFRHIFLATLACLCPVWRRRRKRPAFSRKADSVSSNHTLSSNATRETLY
CRFBP-R2 block: antagonists of CRF-BP/CRF-R2 complex, primary screen, cell-based, HEK293, calcium dye fluorescence, uHTS; inhibition, % at 11.8 µM; 350,000 compounds, 0.59% hits; CRF-induced calcium fluorescence;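 active = inhibition of the ligand-induced calcium signal above about 50% at the single tested concentration, limit read from the data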
V-ATPase pHluor: regulators of yeast V-ATPase proton pumping, primary screen, pHLuorin cytosolic pH fluorescence | S. cerevisiae | response, % at 10 µM | 350,000 compounds, 0.37% hits | AID 504577, 2011; in the data active = response mostly above about 7.3%, no sharp cut-off; inactive = mostly below about 5.4%; note: actives read high
NTR1 ag confirm: NTR1 agonists, single-dose retest, confirmation, imaging, U2OS cells, beta-arrestin-GFP, single concentration; shares compounds with NTR1 agonist; NTR1-U2OS beta-arrestin-GFP translocation imaging; activation, % at 20 µM; 480 compounds, 38% hits; AID 504550, 2011;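 active = mean activation at 20 µM of at least 40%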;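 note: 0% = DMSO without peptide and 100% = 100 nM NTR1 peptide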
V-ATPase pH SP: yeast V-ATPase proton pumping modulators, confirmation, S. cerevisiae, pH-sensitive GFP, second cherry-pick | shares compounds with V-ATPase pHluor | S. cerevisiae pHLuorin cytosolic pH, V-ATPase proton transport | response, % at 10 µM | 980 compounds, 2% hits | AID 602197, 2012; in the data active = response above about 24%;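 note: plate controls were vehicle wells for no effect and positive control wells for full effect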
Active calls of the source: *; nt = no result shown.

SMILES	CRFR2-BP ag	NTR1 agonist	CRFBP-R2 block	V-ATPase pHluor	V-ATPase pH SP	others
Cc1ccc(S(=O)(=O)C=CS(=O)(=O)c2ccc(C)cc2)cc1	15	nt	-8	20*	115*
N#CCc1c(C#N)c(N)nc(N2CCCC(CO)C2)c1C#N (stereo unspecified)	2	2	9	-1	nt
CN(C)N1C(N)=C(C#N)C(c2ccsc2)C2=C1CCCC2=O (stereo unspecified)	-1	2	-5	2	nt
O=C(Nc1ccc(-c2ccc([N+](=O)[O-])cc2)cc1)c1ccccc1F	-2	0	-8	-2	nt
CC1=C(C#N)CCC(=O)N1Cc1c(F)cccc1Cl	1	0	-2	9	-3
CCN(CC)CC(=O)Nc1ccc(-c2ccc(NC(=O)CN(CC)CC)c(OC)c2)cc1OC	0	10	-5	-3	nt
O=[N+]([O-])c1ccc(C2CNC(c3ccccc3)O2)cc1 (stereo unspecified)	-2	-1	2	7.1*	4
O=Cc1ccccc1OCCCOc1cccc2cccnc12	-1	1	-5	-5	nt
Cc1cc(=O)oc2cc(OCC(=O)NC3CC(C)(C)NC(C)(C)C3)ccc12	0	2	0	11*	0
c1ccc(Cc2nnc3sc(-c4ccccn4)nn23)cc1	-1	2	-5	11*	-2
C[C@@H]1CN([C@H](C)CO)C(=O)c2cc(C#Cc3ccccc3F)cnc2O[C@@H]1CN(C)S(=O)(=O)c1ccccc1F	0	nt	-16	2	nt
NS(=O)(=O)c1ccc(CNC(=O)c2cc(S(=O)(=O)N3CCOCC3)c(Cl)cc2Cl)cc1	2	0	3	-1	nt
COc1ccc(-c2csc(N3CCN(c4cc(C)nc5ccccc45)CC3)n2)cc1OC	0	44*	-4	4	nt	NTR1 ag confirm=42*
CCOC(=O)C(C#N)(Cc1cc(OC)cc(OC)c1)Cc1cc(OC)cc(OC)c1	1	-7	-2	5	nt
c1ccc(Cc2nnc3sc(-c4ccncc4)nn23)cc1	0	2	10	1	nt
Cc1ccc(NC2OC(CO)C(O)C2O)cc1[N+](=O)[O-] (stereo unspecified)	1	-1	-11	-2	nt
COc1ccc(C2=NOC(C(=O)Nc3ccc(C(C)=O)cc3)C2)cc1OC (stereo unspecified)	-1	1	-4	1	nt
COc1cccc(OCc2nnc(SCC(=O)OCc3ccccc3)o2)c1	-1	1	11	2	nt
Cc1nn(C(C)C(=O)NC2CCCCCC2)c(=O)c2nn(-c3ccccc3)c(C)c12 (stereo unspecified)	-2	0	6	-2	nt
O=C(Nc1ccn(Cc2c(F)c(F)c(F)c(F)c2F)n1)c1cccc(Cn2cc([N+](=O)[O-])cn2)c1	1	-1	25	0	nt
COC(=O)c1cnc(SCc2ccc(Cl)cc2)n1C	0	0	1	6.3*	2
COc1cc(CC(NC(C)=O)C(=O)NC2CCN(C(=O)Nc3ccccc3C)CC2)cc(OC)c1 (stereo unspecified)	1	42*	-14	0	nt	NTR1 ag confirm=-2
CCN(C(=O)CSc1nc(-c2cccs2)nc2ccccc12)C1CCS(=O)(=O)C1 (stereo unspecified)	0	0	-10	0	nt
Cc1cc(C)cc(OCCCn2ccnc2)c1	-1	0	37	9.0*	-3
O=C(NCCCCNC(=O)c1ccc(F)cc1)c1ccc(F)cc1	1	-1	5	1	0
SMILES	CRFR2-BP ag	NTR1 agonist	CRFBP-R2 block	V-ATPase pHluor	V-ATPase pH SP	others
CCc1ccc(C(C(=O)NC2CCCC2)N(C(=O)/C=C/C(=O)Nc2cc(C)on2)c2ccccc2C)cc1 (stereo unspecified)	0	22	-35	10*	2
Cc1ccc(C)c(OCc2ccc(C(=O)NN)o2)c1	-1	0	3	0	nt
COc1ccc(-c2nc3ccccc3c(=O)n2NC(=O)Cc2ccccc2)cc1	-1	1	4	9.8*	1
CC(C)=CCc1c(O)c(CC=C(C)C)c2c(c1O)C(=O)CC(c1ccc(O)cc1)O2 (stereo unspecified)	0	46*	17	0	nt	NTR1 ag confirm=39
Cc1ccc(S(=O)(=O)c2ccc(C)cc2)cc1	1	1	14	5	nt
Cc1ccc(NC2OC(C(O)CO)C(O)C2O)cc1[N+](=O)[O-] (stereo unspecified)	3	-1	-8	36*	-4
CNc1ccc(C=C2C=Cc3ccccc32)cc1	3	nt	23	6	nt
O=C(Nc1nc(-c2ccccc2)cs1)c1ccc(N2CCOCC2)c([N+](=O)[O-])c1	-2	70*	-20	-2	nt	NTR1 ag confirm=37
COC(=O)c1ccccc1NC(=O)CN1CCOCC1	-1	1	16	1	nt
CCOc1ccc(-c2nnc(SCC(=O)NC3CC3)o2)cc1	0	1	6	10.0*	-1
CC(C)(C)NC(=O)C1Cc2ccccc2CN1 (stereo unspecified)	1	0	-13	5	nt
CCN(CC)C(=O)CSc1nnc(-c2ccccc2)o1	1	0	-13	-1	2
CC(C)c1ccc(Nc2nnc(SC3CCOC3=O)s2)cc1 (stereo unspecified)	0	52*	2	8	nt	NTR1 ag confirm=76*
Cc1ccc(-c2c(C)n([O-])c3c([n+]2=O)CCCCC3)cc1	2	-1	19	-1	nt
Cc1ccc(F)c(NC(=O)/C(C#N)=C(\O)c2ccc(C(C)(C)C)cc2)c1	0	0	32	16*	3
COc1ccc(CCn2c(=N)c(C(=O)NC3CCCC3)cc3c(=O)n4cccc(C)c4nc32)cc1	-1	50*	15	5	nt	NTR1 ag confirm=39
CCC(C)NC(=O)c1c(N)n(/N=C/c2cccnc2)c2nc3ccccc3nc12 (stereo unspecified)	-1	41*	-28	-7	nt	NTR1 ag confirm=46*
O=C(CCC(=O)c1ccc(F)cc1)NCc1ccccc1C(F)(F)F	1	0	-20	3	-1
Cc1noc(C)c1S(=O)(=O)Nc1ccc2c(c1)CC(=O)N([C@H](C)CO)C[C@H](C)[C@H](CN(C)S(=O)(=O)c1ccc(F)cc1)O2	-1	-2	-2	0	nt
COc1ccc(-c2cc(C(F)(F)F)nc(N3CCN(c4ccc(F)cc4)CC3)n2)cc1OC	-1	nt	-7	0	nt
CCC(C(=O)OC)n1cnc2c(nnn2-c2ccc(F)cc2)c1=O (stereo unspecified)	-1	4	7	4	nt
COc1ccccc1NS(=O)(=O)c1cccc(C(=O)N/N=C(\C)c2cccnc2)c1	3	-1	-2	6	nt
Cc1ccc(Nc2nnc(SC3CCOC3=O)s2)cc1 (stereo unspecified)	2	4	-9	-2	nt
CN(C)c1ccc(C=C2C=Cc3ccccc32)cc1	3	nt	-6	12*	-3

Screens from PubChem.
